Records with an inconclusive call do not appear. Where a call stands in place of a potency, no number is given. Calls of active or inactive are those of the source. Calls follow the shape of the dose curve; as a rule, active = well fitted curve in the direction sought with a large enough effect; inconclusive = small, poorly fitted or top-dose-only effect, or another doubt; inactive = no such curve, though single readings can be large; an effect the other way counts as inactive or inconclusive.
Potency is read from the fitted curve at half-maximal effect.

Rap guanine nucleotide exchange factor 3 (Homo sapiens), sequence (O95398 whole entry, looked up): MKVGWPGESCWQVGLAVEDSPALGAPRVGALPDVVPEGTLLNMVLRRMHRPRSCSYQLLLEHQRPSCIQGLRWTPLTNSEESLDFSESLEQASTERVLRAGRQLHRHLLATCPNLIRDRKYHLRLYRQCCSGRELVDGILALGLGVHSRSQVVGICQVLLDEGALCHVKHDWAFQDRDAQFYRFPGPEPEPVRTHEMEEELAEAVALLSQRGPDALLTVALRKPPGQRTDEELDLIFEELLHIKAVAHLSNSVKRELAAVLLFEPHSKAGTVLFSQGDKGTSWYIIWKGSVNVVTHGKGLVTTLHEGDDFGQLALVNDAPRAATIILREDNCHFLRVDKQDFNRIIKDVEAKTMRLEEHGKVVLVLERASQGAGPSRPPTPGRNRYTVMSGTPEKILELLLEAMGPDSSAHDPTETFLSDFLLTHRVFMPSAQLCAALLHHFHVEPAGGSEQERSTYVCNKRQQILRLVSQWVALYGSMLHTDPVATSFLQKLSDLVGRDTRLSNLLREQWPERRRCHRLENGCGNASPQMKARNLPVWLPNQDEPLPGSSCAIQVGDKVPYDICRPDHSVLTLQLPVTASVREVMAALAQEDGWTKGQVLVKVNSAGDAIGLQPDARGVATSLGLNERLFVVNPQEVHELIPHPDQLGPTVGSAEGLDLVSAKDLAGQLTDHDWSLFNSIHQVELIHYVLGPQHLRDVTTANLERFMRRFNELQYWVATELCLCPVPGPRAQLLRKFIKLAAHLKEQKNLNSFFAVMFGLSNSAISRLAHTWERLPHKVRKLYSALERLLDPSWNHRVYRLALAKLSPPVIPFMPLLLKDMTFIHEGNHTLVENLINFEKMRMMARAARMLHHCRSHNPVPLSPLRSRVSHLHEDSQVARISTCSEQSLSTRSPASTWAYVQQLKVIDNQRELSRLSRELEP

One assay addresses Rap guanine nucleotide exchange factor 3 (Homo sapiens) (UniProt O95398). Put plainly: Confirmatory qHTS for antagonist of cAMP-regulated guanine nucleotide exchange factor 3 (EPAC1) (AID 1645880). Also: nearly all actives have a fitted effect of over 55% in size. The note with it: EPAC1 Rap1B-BODIPY-GDP exchange, fluorescence; activity, negative = inhibition: at 115 µM (top of the series). The method, boiled down:
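Nucleotide exchange uses 100 nM EPAC1, 250 nM RAP1B-BODIPY-GDP and 50 uM GDP, with compounds in a concentration-titration series. After 5 min at room temperature, fluorescence (480 nm ex/540 nm em) is read every 5 min for 30 min. Data are normalized to control ATA and DMSO.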
On the technique in general: qHTS replaces the single test concentration by a dilution series.
As for `O=C(C1=C(O)C(=O)N(c2nc3ccc(Cl)cc3s2)C1c1ccco1)c1ccco1` (configuration not stated), the Potency is 16.9 µM (active).
On the same count and under the same terms, then `CCC(COC)Oc1cc(NCc2ccccc2)c2ncn(C(C)C)c2c1` (configuration not stated), with “inactive”; and `C/C(=N\NC(=O)c1cc(O)ccc1O)c1cccc(NC(=O)c2ccc(Cl)cc2)c1`, with 75.7 µM (active); and `COc1ccc(C2CC(c3cccs3)=NN2C(=O)c2ccco2)cc1OC` (configuration not stated), with “inactive”.
Turning to `CCCCNC(=O)c1cc(-c2ccc3c(c2)OCO3)on1`, the Potency result was “inactive”.
With `COc1ccc(Cl)cc1-n1c(=S)sc2c(=O)[nH]c(SCC(=O)NCCC(C)C)nc21`, the Potency is 15.1 µM (active).
On the same count and under the same terms, the figure for `O=C(c1ccco1)N(CCC(c1ccccc1)c1ccco1)Cc1ccccc1` (configuration not stated) is 44.7 µM (active); for `CCN(CC(=O)Nc1ccccc1OC)C(=O)c1ccc(N(C)S(=O)(=O)c2ccc(C)cc2)cc1` it is “inactive”; for `COc1cccc(CN(C)CC(=O)Nc2c(C)cccc2C(C)C)c1` it is “inactive”.
Take `Cc1cccc(C)c1Nc1nn2c(=O)c3cc4c(cc3nc2s1)OCO4`: the Potency result was “inactive”.
`COc1ccc(S(=O)(=O)NC(CCSC)C(=O)NC2CCCCC2)cc1` (configuration not stated): the Potency entry is “inactive”.
In the case of `Cc1nnc(SCc2nnc(-c3ccc(Cl)cc3)o2)n1-c1ccccc1`, the Potency entry is “inactive”.
Consider `Cc1ccc(S(=O)(=O)Nc2ccc3cc([N+](=O)[O-])ccc3c2[N+](=O)[O-])cc1`, for which the Potency was 21.3 µM (active).
With `O=S(=O)(N/N=C/c1cccnc1)c1ccc(Cl)c(Cl)c1`, the Potency result is “inactive”.
The same measure, in the same setting: then `COc1cccc(-n2ccn(CC(=O)NCc3ccc(C)cc3)c(=O)c2=O)c1`, with “inactive”; and `C/C(Cc1ccccc1)=N\NC(=O)c1cccnc1`, with “inactive”.
As to `O=C(CC(=O)NC1CCCCC1)N/N=C/c1ccc(Cl)cc1`, the Potency result was “inactive”.
Turning to `CC(=O)Nc1sc(/C(C#N)=C\c2cccc(Cl)c2)nc1-c1ccc(C)cc1`, the Potency entry was “inactive”.
On to `COc1ccc(/C=N\NC(=O)c2cc3c(ccc4ccccc43)o2)cc1O`, for which the Potency result is “inactive”.
For the molecule `CCc1ccc(C(=O)c2cn(CC(=O)Nc3cccc(OC)c3)c3ccc(OC)cc3c2=O)cc1`, the Potency was 53.6 µM (active).
On the same count and under the same terms, then `CCN(CC)c1ccc2cc(-c3nc(-c4cccs4)no3)c(=O)oc2c1`, with “inactive”; and `CCOC(=O)c1c(NC(=O)c2ccccc2OCC)sc2c1CCC(CC)C2` (configuration not stated), with “inactive”.

The target is the same in a further assay. Put plainly: Confirmatory qHTS for agonist of cAMP-regulated guanine nucleotide exchange factor 3 (EPAC1) (AID 1645881). Also: nearly all actives have a fitted effect of over 75% in size. The note with it: EPAC1 Rap1B BODIPY-GDP exchange fluorescence; series mostly up to 154 µM.
Consider `Cc1cccn2cc(CCNC(=O)c3ccco3)nc12`, for which the Potency result is “inactive”.
Same read-out and setting: then `Cn1c(C(O)c2ccc(Br)cc2)nc(Cl)c1Cl` (configuration not stated), with “inactive”; and `O=C(c1ccccc1)c1coc2ccc(O)c(Cl)c12`, with “inactive”.
Same read-out and setting: then `CCc1nnc(NS(=O)(=O)c2ccc(NCc3cc(Cl)ccc3O)cc2)s1`, with “inactive”.
With `O=c1c2cc([N+](=O)[O-])cc([N+](=O)[O-])c2[nH]n1-c1ccccc1`, the Potency entry is “inactive”.
Take `COC(=O)COc1ccc(C(c2c(C)[nH][nH]c2=O)c2c(C)[nH][nH]c2=O)cc1`: the Potency result is “inactive”.
With `COc1ccc(CNC(=S)N/N=C/c2ccc(OC)c(OC)c2)cc1`, the Potency result was “inactive”.
Same read-out and setting: the entry for `O=S(=O)(O)c1cccc(N=Nc2c(O)ccc3ccccc23)c1` is “inactive”; for `COc1nc(C)cc(C)c1S(=O)(=O)c1ccc(Cl)cc1` it is “inactive”; for `O=C1NC(=S)S/C1=C\c1ccc(SCc2ccccc2)o1` it is “inactive”.
In the case of `Cc1ccc(S(=O)(=O)NCCC(=O)N2CCC(Cc3ccccc3)CC2)cc1`, the Potency entry is “inactive”.
For the molecule `COC(=O)c1cc2occc2n1Cc1cccc(C)c1`, the Potency entry was “inactive”.
As to `Cc1ccn2c(=O)c(NC(=O)c3ccc(Br)o3)c(C)nc2c1`, the Potency entry is “inactive”.
Consider `COc1ccc(/C=N/Nc2nnc(C)n2N)cc1OC(C)=O`, for which the Potency entry was “inactive”.
For the molecule `COc1cc(NC(=O)C2CCCCC2)c(OC)cc1NC(=O)CN1CCCCC1`, the Potency result was “inactive”.
Consider `COc1ccc2nc3oc(C(=O)Nc4cccc(C(F)(F)F)c4)cc3cc2c1`, for which the Potency result was “inactive”.
For the molecule `COc1cc(CNc2ccc(O)cc2)cc(Br)c1OCc1ccccc1`, the Potency entry is “inactive”.
Same read-out and setting: then `Cc1ccc(C(=O)N2CCN(c3ccccc3)CC2)cc1S(=O)(=O)N1CCOCC1`, with “inactive”; and `O=C(C1=C(O)C(=O)N(c2nc3ccc(Cl)cc3s2)C1c1ccco1)c1ccco1` (configuration not stated), with “inactive”; and `CCC(COC)Oc1cc(NCc2ccccc2)c2ncn(C(C)C)c2c1` (configuration not stated), with “inactive”.
Same read-out and setting: the entry for `C/C(=N\NC(=O)c1cc(O)ccc1O)c1cccc(NC(=O)c2ccc(Cl)cc2)c1` is “inactive”.
For the molecule `COc1ccc(C2CC(c3cccs3)=NN2C(=O)c2ccco2)cc1OC` (configuration not stated), the Potency result is “inactive”.
With `CCCCNC(=O)c1cc(-c2ccc3c(c2)OCO3)on1`, the Potency entry was “inactive”.
Regarding `COc1ccc(Cl)cc1-n1c(=S)sc2c(=O)[nH]c(SCC(=O)NCCC(C)C)nc21`, the Potency entry is “inactive”.
The same measure, in the same setting: the entry for `O=C(c1ccco1)N(CCC(c1ccccc1)c1ccco1)Cc1ccccc1` (configuration not stated) is “inactive”.
As for `CCN(CC(=O)Nc1ccccc1OC)C(=O)c1ccc(N(C)S(=O)(=O)c2ccc(C)cc2)cc1`, the Potency result is “inactive”.
For the molecule `COc1cccc(CN(C)CC(=O)Nc2c(C)cccc2C(C)C)c1`, the Potency entry was “inactive”.
Still for that read-out and setting: then `Cc1cccc(C)c1Nc1nn2c(=O)c3cc4c(cc3nc2s1)OCO4`, with “inactive”; and `COc1ccc(S(=O)(=O)NC(CCSC)C(=O)NC2CCCCC2)cc1` (configuration not stated), with “inactive”; and `Cc1nnc(SCc2nnc(-c3ccc(Cl)cc3)o2)n1-c1ccccc1`, with “inactive”.
As for `Cc1ccc(S(=O)(=O)Nc2ccc3cc([N+](=O)[O-])ccc3c2[N+](=O)[O-])cc1`, the Potency entry was “inactive”.
Take `O=S(=O)(N/N=C/c1cccnc1)c1ccc(Cl)c(Cl)c1`: the Potency result was “inactive”.
Regarding `COc1cccc(-n2ccn(CC(=O)NCc3ccc(C)cc3)c(=O)c2=O)c1`, the Potency entry is “inactive”.
For the molecule `C/C(Cc1ccccc1)=N\NC(=O)c1cccnc1`, the Potency entry is “inactive”.
As to `O=C(CC(=O)NC1CCCCC1)N/N=C/c1ccc(Cl)cc1`, the Potency entry is “inactive”.
Take `CC(=O)Nc1sc(/C(C#N)=C\c2cccc(Cl)c2)nc1-c1ccc(C)cc1`: the Potency result was “inactive”.
Regarding `COc1ccc(/C=N\NC(=O)c2cc3c(ccc4ccccc43)o2)cc1O`, the Potency result was “inactive”.
For `CCc1ccc(C(=O)c2cn(CC(=O)Nc3cccc(OC)c3)c3ccc(OC)cc3c2=O)cc1`, the Potency entry is “inactive”.
Take `CCN(CC)c1ccc2cc(-c3nc(-c4cccs4)no3)c(=O)oc2c1`: the Potency is 100 µM (active).
Take `CCOC(=O)c1c(NC(=O)c2ccccc2OCC)sc2c1CCC(CC)C2` (configuration not stated): the Potency entry is “inactive”.

Source of the values: PubChem BioAssay (NCATS).
